Assay outcomes (PubChem BioAssay)
Many of the other results were omitted from the sample, so hits are more common in it than they were.
CHX counter – counter-screen for Shiga toxin inhibitors: cycloheximide protein synthesis inhibition; max response, %; cell reporter, cycloheximide protein synthesis inhibition counterscreen; AID 2314; hit rate 12% among 300,000; in the data active = max response mostly above about 13%, no sharp cut-off; inactive = mostly below about 14%; note: read at 38.3 µM for the half of the compounds with a filed dose; 0% is about no effect
Shiga toxin inh – inhibitors of Shiga toxin in Vero cells. Vero cells, Shiga toxin protein synthesis inhibition reporter. inhibition, % at 38.7 µM. hit rate 9.2% among 290,000. AID 2315; in the data active = inhibition mostly above about 28%, no sharp cut-off; inactive = mostly below about 43%; note: 0% is about no effect
Giardia FBPA inh – inhibitors of Giardia lamblia fructose-1,6-bisphosphate aldolase. purified Giardia FBPA. Potency, µM (top dose mostly 59.6 µM), for inactives: at the top dose activity, negative = inhibition, usual class: inhibitors. A8B2U2. hit rate 0.71% among 290,000; note: potency is the fitted concentration of half-maximal effect; % is set by controls: 0 for no effect and ±100 for the full control effect; nearly all actives have a fitted effect of over 55% in size
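40 nM FBPA preincubated 10 min at RT with compound (up to 57.5 uM final), then substrate plus GAPDH/TPI/NAD/arsenate coupling and diaphorase/resazurin added. Fluorescence read after 20 min at RT, 525/598 nm.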
Tb PYK inh – T. brucei pyruvate kinase inhibition. TbPYK enzyme, Kinase-Glo Plus ATP luminescence, 45 min. Potency, µM (doses to about 76.8 µM), for the others: at the highest dose activity, negative = inhibition, most hits filed as inhibitors. hit rate 0.12% among 410,000; note: potency is the fitted concentration of half-maximal effect; % is set by controls: 0 for no effect and ±100 for the full control effect; nearly all actives have a fitted effect of over 50% in size
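Assay buffer: 50 mM TEA pH 7.2, 100 mM KCl, 10 mM MgCl2, 0.05% BSA, 0.01% Tween-20. Pyruvate kinase from T. brucei plus substrate met compound, then ADP (130 uM final). Luminescence was read post 45 min RT.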
Sm TGR block – inhibitors of Schistosoma mansoni thioredoxin glutathione reductase; Q962Y6; Potency, µM (titrated, usually from 114 µM), inactives show at the top dose activity change, negative = inhibition, hits mostly inhibitors; purified TGR, DTNB reduction, TNB absorbance 405 nm; hit rate 3% among 360,000; note: potency is the fitted concentration of half-maximal effect; % is set by controls: 0 for no effect and ±100 for the full control effect; nearly all actives have a fitted effect of over 60% in size
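Kinetic colorimetric format: TGR-catalysed, NADPH-driven DTNB reduction monitored via TNB absorbance. Enzyme dispensed at 20 nM; compound exposure 15 min at room temperature before reaction start.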
LmPK inhibitor – LmPK (Leishmania mexicana) enzyme inhibition | Q27686 | purified LmPK, Kinase-Glo ATP luminescence, 1 h | Potency, µM (titrated, usually from 57.5 µM), without a hit: at the top dose activity change, negative = inhibition, most hits filed as inhibitors | hit rate 0.37% among 290,000 | AID 1721; note: potency is the fitted concentration of half-maximal effect; % is set by controls: 0 for no effect and ±100 for the full control effect
Target sequence (Q27686 whole entry, looked up): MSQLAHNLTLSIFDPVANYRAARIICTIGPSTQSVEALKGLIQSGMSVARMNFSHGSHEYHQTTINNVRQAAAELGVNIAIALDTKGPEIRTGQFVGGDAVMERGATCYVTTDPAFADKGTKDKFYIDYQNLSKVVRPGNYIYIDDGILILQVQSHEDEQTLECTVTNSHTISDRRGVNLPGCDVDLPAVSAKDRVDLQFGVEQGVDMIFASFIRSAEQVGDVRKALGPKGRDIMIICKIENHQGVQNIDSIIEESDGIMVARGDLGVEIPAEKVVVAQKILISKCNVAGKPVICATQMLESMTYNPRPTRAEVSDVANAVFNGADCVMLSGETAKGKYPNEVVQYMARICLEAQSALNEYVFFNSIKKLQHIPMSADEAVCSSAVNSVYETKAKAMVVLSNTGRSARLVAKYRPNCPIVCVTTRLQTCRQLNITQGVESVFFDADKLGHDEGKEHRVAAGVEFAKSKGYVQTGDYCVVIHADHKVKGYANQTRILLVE
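Kinase-Glo luminescence read after 1 h RT reaction of 0.1 nM LmPK with 0.5 mM PEP and 0.1 mM ADP. Activity scaled between uninhibited and enzyme-free controls.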
* marks the source's active call; other numbers are inactive results; ? = inconclusive; nt = no result shown; + = active, no number; [ ] = another dose, or the depositor's remark. Unless noted, calls come from the whole dose curve; as a rule, active = well fitted curve in the direction sought with a large enough effect; inconclusive = small, poorly fitted or top-dose-only effect, or another doubt; inactive = no such curve, though single readings can be large; an effect the other way counts as inactive or inconclusive.

SMILES	CHX counter	Shiga toxin inh	Giardia FBPA inh	Tb PYK inh	Sm TGR block	LmPK inhibitor
C[C@H]1Cc2c(COc3ccccc3)nc3c(c2CO1)CN(C(=O)c1cc(I)ccc1F)CC3	nt	nt	5%[12.9 µM]	nt	nt	-4%[11.5 µM]
COc1ccccc1-c1nnc(NC(=O)CCS(=O)(=O)c2ccccc2)o1	10	4	nt	1%	40µM*	1%
COc1ccc(CC(=O)Nc2cccc(SC)c2)cc1	17*	19	-6%	7%	-3%	-5%
Cc1cc(NC(=O)C2CC2)n(-c2nc3ccccc3s2)n1	18*	36*	8%	-8%	-3%	-1%
CCCc1ccc2oc(C(=O)NCCc3nc(C(=O)OCC)cs3)c(C)c2c1	32*	50*	9%	-4%	0%	1%
O=S(=O)(c1cccs1)N1CN(Cc2ccc(Cl)cc2)c2nc3ccccc3nc21	15*	10	3%	3%	-2%	1%
CC(Nc1nc2ccccc2n2cnnc12)c1ccccc1 (centres undefined)	20*	35*	-1%	-4%	4%	2%
O=C(Nc1ccc(N2CCOCC2)cc1)Nc1ccc(Cl)c(Cl)c1	19*	40	-1%	-5%	0%	13%
CCCN1CCCc2cc(CN)ccc21	-6	-13	?	12%	14µM*	-8%
Cc1cc(C(=O)Nc2ccccc2)oc1C	39*	121*	nt	-1%	0%	16µM*
CCOC(=O)c1ccc(NC(=O)CC2SCCNC2=O)cc1 (centres undefined)	38*	96*	1%	-7%	?	-2%
CCS(=O)(=O)C1=NN2C(=N)/C(=C\c3ccc(OS(=O)(=O)c4ccccc4)cc3)C(=O)N=C2S1	33*	38	nt	0%	45µM*	2%
Cc1cc(C)cc(NC(=O)c2cc(=O)c3ccccc3o2)c1	9	5	4%	-4%	13%	1%[11.5 µM]
Cc1cc(C)nc(Nc2n[nH]c(-c3cccc4ccccc34)n2)n1	19*	27	-7%	6%	-18%	3%
COc1cc(SC)ccc1C(=O)OCC(=O)NC1CCCC1	54*	113*	6%	-4%	28%	0%
CNc1ncc(C(=O)c2ccc(-c3ccccc3)cc2)s1	45*	64*	-1%	-3%	-4%	-1%
COc1ccc2nc3sc(C(=O)NCc4cccs4)c(N)c3cc2c1	51*	83*	-2%	nt	4%	6%
N#CCC(=O)Nc1ccc(C(=O)NNC(=O)CCN2CCN(c3ccccc3)CC2)cc1	nt	nt	nt	0%	-8%	nt
O=C(Nc1nc2c(F)cc(F)cc2s1)c1ccc2c(c1)OCCO2	nt	nt	nt	-7%	-6%	nt
CCSc1ccccc1C(=O)n1nnc2ccccc21	-6	-7	-2%	-6%	20µM*	-1%
C#C[C@]1(O)CC[C@H]2[C@H]3[C@H](CC[C@@]21C)C1=C(CC(=O)CC1)C[C@@H]3C	nt	nt	nt	-12%	nt	nt
O=S(=O)(Nc1ccc(S(=O)(=O)N2CCCCC2)cc1)c1ccc(Br)s1	-2	-5	29%	0%	6.3µM*	6%
CCCC(=O)c1ccc(N2CCCCC2)c(F)c1	47*	94*	0%	-4%	nt	0%
Cc1cc(N2CCCCC2)n2nc(C)c(-c3ccccc3)c2n1	6	49	-3%	1%	-9%	0%
C=CS(=O)(=O)O	nt	nt	nt	-7%	nt	nt
SMILES	CHX counter	Shiga toxin inh	Giardia FBPA inh	Tb PYK inh	Sm TGR block	LmPK inhibitor
CCOc1ccc(CCN2C(=S)N([C@@H](Cc3ccc(O)cc3)CN3CCC[C@@H]3CN3C(=S)NC[C@@H]3CC(C)C)C[C@@H]2CC(C)C)cc1	nt	nt	nt	-8%	nt	nt
CC1(c2ccc(OC(F)F)cc2)NC(=O)N(CC(=O)Nc2ccccc2)C1=O (centres undefined)	19*	72*	-4%	-7%	-4%	0%
O=C(COC(=O)Cn1nnc(-c2ccccc2)n1)Nc1cc(F)ccc1F	nt	nt	nt	-5%	nt	nt
CCOc1ccc(N2C(=O)CC(Sc3ncccn3)C2=O)cc1 (centres undefined)	-1	-5	13%	1%	?	3%
CCCC(=O)c1ccc(N2CCN(C(=O)OCC)CC2)c(F)c1	23	54	7%	5%	8%	-1%
CC1Cc2cc(S(=O)(=O)N3CCC(C(=O)N(C)Cc4ccccc4)CC3)ccc2N1C(=O)C1CC1 (centres undefined)	15	-4	-7%	25%	4%	-1%
Cc1c(C(=O)Nc2ccc(C(C)C)cc2)sc2nc3n(c(=O)c12)CCC3	nt	nt	nt	2%	-8%	nt
O=C(Nc1cccc([N+](=O)[O-])c1)c1ccn[nH]1	60*	76*	-6%	-2%	0%	-7%
CC(=O)Nc1ccc(S(=O)(=O)NC2(c3ccccc3)C(=O)N(C)C(=O)N(C)C2=O)cc1	nt	nt	nt	-6%	nt	nt
CCOC(=O)c1ccc(-n2c(CCC(=O)O)ccc2-c2ccccc2)cc1O	nt	nt	nt	-6%	18µM*	nt
Cc1ccc(C2=Nc3ccccc3N(CC(=O)Nc3cccc(F)c3)C(=O)C2)cc1C	nt	nt	nt	0%	1%	nt
O=C1COc2ccc(C(=O)COC(=O)Cc3ccccc3F)cc2N1	4	32	-2%	6%	-10%	-1%
COc1ccc2cc(CNc3ccc(C)cc3)c(=O)n(CC(=O)Nc3ccc(C)cc3Cl)c2c1	nt	nt	nt	-4%	1%	nt
Nc1cc(Cl)ccc1N1CCCCC1	-3	-8	-3%	1%	0%	1%
CSc1ccccc1NC(=O)COc1ccc(Cl)cc1	32*	48*	-6%	3%	4%	0%
O=C(COc1ccccc1)NC1C(=O)N2C(C(=O)O)=C(Cl)CSC12 (centres undefined)	-3	-25	?	-11%	?	15%
CCSC1=NC2(CCCCC2)Nc2sc3c(c21)CCCC3	-1	-8	-29%	-24%	56µM*	24%
Cc1ccc(S(=O)(=O)N/N=C/c2cc(Br)c(C)o2)cc1	10	6	-4%	2%	0.1µM*	-2%
CCN1CCN(C(=O)Cc2ccc(C)cc2)CC1	22*	42	3%	-5%	-22%	0%
Cn1/c(=N/N=C/c2ccc(Cl)c([N+](=O)[O-])c2)sc2ccccc21	9	-5	3%	-2%	1%	3%
Fc1ccccc1C1c2[nH]c3ccccc3c2CCN1CCCn1cccn1 (centres undefined)	-4	4	2%	0%	?	-5%
Cc1ccc(N/N=C(\C#N)C(=N)N2CCCCC2)cc1	46*	82*	?	5%	23%	1%
CC1(C)Cc2c(sc3nc(SCC(=O)O)nc(N)c23)CO1	-4	24	3%	?	-8%	?
COc1cccc(C(=O)c2cn(CC(=O)NCc3ccccc3Cl)c3nc(C)ccc3c2=O)c1	nt	nt	nt	-4%	-14%	nt
CC(C)N(C)C1CCN(S(=O)(=O)c2ccc3[nH]c(=O)ccc3c2)CC1	nt	nt	nt	-5%	50µM*	nt
COc1ccc(CNC(=O)CN2C(=O)CSc3ccc(S(=O)(=O)N4CCC(C)CC4)cc32)cc1	nt	nt	nt	-4%	4%	nt
